Several values for one entry are separate records, joined by “and”; a condition that tells them apart may be missing. Identical values can stand only once. Inconclusive results are not listed. More than one record can exist for a structure, and the calls need not agree. Activity calls are given as the source filed them. Calls follow the shape of the dose curve; as a rule, active = well fitted inhibition curve with a large enough effect; inconclusive = small, poorly fitted or top-dose-only effect; inactive = flat fitted curve, though single readings scatter.
Assays:
Assay in all cases: qHTS profiling for inhibitors of Plasmodium falciparum proliferation (AID 504749); also: nearly all actives have a fitted effect of over 60% in size
Settings in all cases: P. falciparum in erythrocytes, SYBR Green DNA, 72 h; series mostly up to 28.7 µM
7G8 = tested on: 7G8
Summary of the method: (§1)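 Parasite proliferation within erythrocytes, 72 h exposure. Endpoint: SYBR Green I fluorescence after overnight lysis at room temperature. Controls: 0.29 uM artemisinin, DMSO.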

CP192 = tested on: CP192
Summary of the method: as §1

CP215 = tested on: CP215
Summary of the method: as §1

CP247 = tested on: CP247
Summary of the method: as §1

CP260 = tested on: CP260
Summary of the method: as §1

CP266 = tested on: CP266
Summary of the method: as §1

CP291 = tested on: CP291
Summary of the method: as §1

CP297 = tested on: CP297
Summary of the method: as §1

CP315 = tested on: CP315
Summary of the method: as §1

CP325 = tested on: CP325
Summary of the method: as §1

CP335 = tested on: CP335
Summary of the method: as §1

DIV14 = tested on: DIV14
Summary of the method: as §1

DIV30 = tested on: DIV30
Summary of the method: as §1

ECU = tested on: ECU
Summary of the method: as §1

GB4 = tested on: GB4
Summary of the method: as §1

ICS = tested on: ICS
Summary of the method: as §1

P93_24 = tested on: P93_24
Summary of the method: as §1

PC26 = tested on: PC26
Summary of the method: as §1

PC49 = tested on: PC49
Summary of the method: as §1

CP201 = tested on: CP201
Summary of the method: as §1

Measured: Potency
Potency is read from the fitted curve at half-maximal effect.

C[C@@H](O)[C@@H]1C(=O)N2C(C(=O)O)=C([C@H]3CCCO3)S[C@H]12
inactive: 7G8 | CP192 | CP215 | CP247 | CP260 | CP266 | CP291 | CP297 | CP315 | CP325 | CP335 | DIV14 | DIV30 | ECU | GB4 | ICS | P93_24 | PC26 | PC49

C[C@@H]1CCN(C(=O)[C@H](CCCNC(=N)N)NS(=O)(=O)c2cccc3c2NC[C@H](C)C3)[C@@H](C(=O)O)C1
inactive: 7G8 | CP192 | CP201 | CP215 | CP247 | CP260 | CP266 | CP291 | CP297 | CP325 | CP335 | DIV14 | DIV30 | ECU | GB4 | ICS | P93_24 | PC26 | PC49

Cc1ccccc1N1C(=O)c2cc(N)ccc2N/C1=C\F
inactive: 7G8 | CP192 | CP201 | CP215 | CP247 | CP260 | CP266 | CP291 | CP297 | CP315 | CP325 | CP335 | DIV30 | ECU | GB4 | P93_24 | PC26 | PC49

COC1CC2CCC(C)[C@](O)(O2)C(=O)C(=O)N2CCCCC2C(=O)OC(C(C)CC2CCC(O)C(OC)C2)CC(=O)C(C)/C=C(/C)C(O)C(OC)C(=O)C(C)CC(C)C=CC=C/C=C\1C (some centres undefined)
active: 7G8 1 µM | CP192 4.78 µM | CP201 7.57 µM | CP215 1.51 µM | CP247 3.16 µM | CP260 2.51 µM | CP266 6.75 µM | CP291 4.78 µM | CP297 4.26 µM | CP315 4.26 µM | CP325 5.36 µM | DIV14 1.51 µM | DIV30 953 nM | ECU 2 µM | GB4 1.69 µM | ICS 0.891 µM | P93_24 1.41 µM | PC26 3.79 µM | PC49 2.24 µM

CO/N=C(/C(=O)N[C@@H]1C(=O)N2C(C(=O)O)=C(CSc3nnnn3C)CS[C@H]12)c1csc(N)n1
inactive: 7G8 | CP192 | CP201 | CP215 | CP247 | CP260 | CP291 | CP297 | CP315 | CP325 | CP335 | DIV14 | DIV30 | ECU | GB4 | ICS | P93_24 | PC26 | PC49

COc1ccc(S(=O)(=O)N2c3ccc(Cl)cc3[C@](O)(c3ccccc3Cl)[C@@H]2C(=O)N2CCC[C@H]2C(N)=O)cc1OC
inactive: CP192 | CP201 | CP215 | CP247 | CP266 | CP291 | CP297 | CP315 | CP325 | DIV30 | GB4 | PC49
active: 7G8 11.2 µM | ICS 10 µM

CC1CN(c2c(F)c(N)c3c(=O)c(C(=O)O)cn(C4CC4)c3c2F)CC(C)N1 (centres undefined)
inactive: CP192 | CP201 | CP215 | CP247 | CP266 | CP291 | CP297 | CP315 | CP325 | DIV14 | DIV30 | ECU | GB4 | ICS | P93_24 | PC26 | PC49

CC1=C(c2ccc(NN=C(C#N)C#N)cc2)NNC(=O)C1
inactive: CP192 | CP201 | CP215 | CP266 | CP291 | CP297 | CP315 | CP325 | CP335 | DIV14 | DIV30 | ECU | ICS | P93_24 | PC26 | PC49

CC(C)(C)NC[C@H](O)CSc1nc(-c2ccc(C(N)=O)s2)cs1
inactive: CP192 | CP201 | CP215 | CP247 | CP266 | CP291 | CP297 | CP315 | CP325 | CP335 | DIV30 | ECU | GB4 | P93_24 | PC26 | PC49

N#C/C(=C1/SCC(c2ccccc2Cl)S1)n1ccnc1 (centres undefined)
inactive: CP192 | CP201 | CP247 | CP260 | CP291 | CP315 | CP325 | CP335 | DIV30 | PC49
active: 7G8 10 µM

Cc1cc2nc3c(=O)[nH]c(=O)nc-3n(CC(O)C(O)C(O)COP(=O)(O)O)c2cc1C (centres undefined)
inactive: 7G8 | CP192 | CP201 | CP215 | CP260 | CP266 | CP291 | CP297 | CP315 | CP325 | CP335 | DIV30 | ECU | GB4 | ICS | P93_24 | PC26 | PC49

C#C[C@]1(O)CC[C@H]2[C@H]3[C@H](CC[C@@]21C)C1=C(CC(=O)CC1)C[C@@H]3C
inactive: CP192 | CP201 | CP215 | CP260 | CP266 | CP291 | CP297 | CP315 | CP325 | CP335 | DIV14 | ECU | GB4 | P93_24 | PC26 | PC49

COc1ccc(C(=O)/C(Br)=C/C(=O)O)cc1
inactive: CP192 | CP201 | CP247 | CP260 | CP266 | CP291 | CP297 | CP315 | CP325 | DIV14 | P93_24 | PC26 | PC49
active: 7G8 10 µM

CC1(C)O[C@@H]2C[C@H]3[C@@H]4CCC5=CC(=O)C=C[C@]5(C)[C@H]4C(O)C[C@]3(C)[C@]2(C(=O)CO)O1 (some centres undefined)
inactive: CP192 | CP201 | CP215 | CP247 | CP291 | CP297 | CP325 | CP335 | DIV14 | DIV30 | PC26

C=C(CC[C@@H](C)[C@H]1CCC2[C@]1(C)CC[C@]13C[C@@]14CCC(OC(=O)/C=C/c1ccc(O)c(OC)c1)C(C)(C)[C@@H]4CC[C@@]23C)C(C)C (some centres undefined)
inactive: CP192 | CP201 | CP215 | CP247 | CP260 | CP266 | CP291 | CP297 | CP315 | CP325 | CP335 | DIV14 | DIV30 | ECU | GB4 | ICS | P93_24 | PC26 | PC49

C/C(=C(/CCOC(=O)C(C)C)SS/C(CCOC(=O)C(C)C)=C(\C)N(C=O)Cc1cnc(C)nc1N)N(C=O)Cc1cnc(C)nc1N
inactive: 7G8 | CP192 | CP201 | CP215 | CP247 | CP260 | CP266 | CP291 | CP297 | CP315 | CP325 | CP335 | DIV14 | DIV30 | ECU | ICS | P93_24 | PC26 | PC49

CNC1=CN(O)C(c2ccccc2)=c2cc(Cl)ccc2=N1
active: CP192 4.26 µM | CP215 4.26 µM and 10.7 µM | CP266 4.78 µM | CP291 3.38 µM | CP297 4.26 µM | CP315 1.9 µM | CP335 3.79 µM | DIV14 1.51 µM | GB4 953 nM and 15.1 µM | ICS 3.98 µM | PC26 4.26 µM
inactive: 7G8 | PC49
4.26 µM (active) and inactive: CP201 | DIV30
7.94 µM (active) and inactive: CP260

CC1=C[C@@H](O)CC(C)(C)[C@@H]1/C=C/C(C)=C/C=C/C(C)=C/C=C/C=C(C)/C=C/C=C(C)/C=C/C1=C(C)C[C@H](O)CC1(C)C
inactive: CP192 | CP201 | CP266 | CP291 | CP315 | CP325
active: 7G8 10 µM | DIV14 12 µM | ICS 5.01 µM | PC49 10 µM

C[C@]12CC[C@@H]3c4ccc(O)cc4C[C@@H](CCCCCCCCCS(=O)CCCC(F)(F)C(F)(F)F)C3[C@@H]1CC[C@@H]2O (some centres undefined)
inactive: CP266 | CP315
active: 7G8 1.78 µM | CP260 8.91 µM | CP291 12 µM | CP297 4.26 µM | CP335 13.5 µM | DIV14 3.01 µM | DIV30 3790 nM | ECU 3.55 µM | GB4 9.53 µM | ICS 2 µM | P93_24 2.24 µM | PC26 3.38 µM

OCC(O)C(O)C(O)C(O)CO (centres undefined)
inactive: 7G8 | CP192 | CP201 | CP215 | CP247 | CP260 | CP266 | CP291 | CP297 | CP315 | CP325 | CP335 | DIV14 | DIV30 | ECU | GB4 | ICS | P93_24 | PC26 | PC49

Cc1c(C)c2c(c(C)c1O)CCC(C)(CCCC(C)CCCC(C)CCCC(C)C)O2 (centres undefined)
inactive: CP192 | CP201 | CP215 | CP247 | CP260 | CP266 | CP291 | CP315 | CP325 | CP335 | DIV14 | DIV30 | ECU | GB4 | P93_24 | PC26 | PC49

CCC(C)C(N)C(=O)O (centres undefined)
inactive: 7G8 | CP192 | CP201 | CP215 | CP247 | CP260 | CP266 | CP291 | CP297 | CP315 | CP325 | CP335 | DIV14 | DIV30 | ECU | P93_24 | PC26 | PC49

Cn1cc(C(=O)[C@@H]2CCc3[nH]cnc3C2)c2ccccc21
inactive: CP192 | CP201 | CP215 | CP247 | CP260 | CP266 | CP291 | CP297 | CP315 | CP325 | CP335 | DIV14 | DIV30 | ECU | GB4 | ICS | P93_24 | PC26 | PC49

From PubChem BioAssay (NCATS)
